Assay outcomes as filed in PubChem.
Most compounds without a hit are left out; they make up all but 1.1% or so of the library.
HTR5A inv ag: counter-screen for OPRM1-OPRD1 inverse agonists: human HTR5A inverse agonism | inhibition, % at 9.3 µM | HTR5A cell line, luminescence | AID 504634 | 340,000 compounds, 0.083% hits | P47898; in the data active = inhibition mostly above about 23%, no sharp cut-off; inactive = mostly below about 18%
Target sequence (P47898 whole entry, looked up): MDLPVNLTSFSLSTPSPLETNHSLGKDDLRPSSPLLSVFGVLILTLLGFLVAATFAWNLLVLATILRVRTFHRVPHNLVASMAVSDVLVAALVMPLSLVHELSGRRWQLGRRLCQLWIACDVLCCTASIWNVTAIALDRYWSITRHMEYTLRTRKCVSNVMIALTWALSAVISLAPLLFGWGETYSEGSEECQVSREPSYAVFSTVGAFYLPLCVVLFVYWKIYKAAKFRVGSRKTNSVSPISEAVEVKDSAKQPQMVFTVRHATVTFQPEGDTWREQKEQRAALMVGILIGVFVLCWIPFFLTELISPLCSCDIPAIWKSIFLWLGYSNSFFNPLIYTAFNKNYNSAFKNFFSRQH
OPRM1-OPRD1 ag: OPRM1-OPRD1 heterodimerization agonism | activation, % at 9.3 µM | AID 504326 | P35372+P41143 | 340,000 compounds, 0.3% hits | cells, luminescence
OPRM1-OPRD1 inv: mu-delta opioid heterodimer inverse agonism; 340,000 compounds, 0.21% hits; AID 504357; P35372+P41143; cell-based MOR-DOR heterodimer luminescence; inhibition, % at 9.3 µM; in the data active = inhibition above about 22%, passing the limit was not always enough
HTR5A ag ctr: activates human HTR5A in OPRM1-OPRD1 agonist counter-screen | HTR5A agonist assay, luminescence, cell-based | AID 504692 | 340,000 compounds, 0.61% hits | P47898 | activation, % at 9.3 µM; in the data active = activation mostly above about 9.5%, no sharp cut-off; inactive = mostly below about 7.6%
MOR-DOR ag conf: confirmation of human OPRM1-OPRD1 heterodimerization agonists. shares compounds with OPRM1-OPRD1 ag. cells, MOR-DOR heterodimerization, luminescence complementation. activation, % at 9.3 µM. 830 compounds, 45% hits
HTR5A ag counter: counter-screen for OPRM1-OPRD1 agonists: human HTR5A agonism. 830 compounds, 8% hits. shares compounds with OPRM1-OPRD1 ag. activation, % at 9.3 µM. HTR5A agonist counterscreen, cell luminescence; in the data active = activation above about 17%
Hits are given with their value; – = inactive; · = no result given. Rule as the data show it, unless noted: active = activation above about 18%; inactive = the rest.

SMILES	HTR5A inv ag	OPRM1-OPRD1 ag	OPRM1-OPRD1 inv	HTR5A ag ctr	MOR-DOR ag conf	HTR5A ag counter
COc1ccc2c(CC(=O)Nc3ccccc3OC)coc2c1	–	–	–	–	·	·
CC(C)N(Cc1ccccc1)C(=O)COC(=O)c1cc[n+]([O-])cc1	–	–	–	–	·	·
NC(=O)COC(=O)c1ccc(S(=O)(=O)N2CCCCCC2)cc1	–	–	–	–	·	·
C#CC(=O)N(c1ccc(OC)c(OC)c1)C(C(=O)NC1CCCC1)c1cccs1 (stereo not drawn)	–	39	–	–	19	21
Cc1ccc(C(=O)c2c(C)oc3c2C(=O)C(=O)c2ccccc2-3)cc1	–	34	–	14	–	–
CN(CC(=O)Nc1ccccc1Cl)C(=O)Cn1cc(C(F)(F)F)ccc1=O	–	–	–	–	·	·
Cn1c(SCC(=O)c2ccc3c(c2)NC(=O)CO3)nc2ccccc21	–	38	–	–	25	–
CCn1cc(CN2CCC(n3nccc3NC(=O)CCc3ccccc3)CC2)cn1	–	31	–	–	–	–
O=c1c2ccc(Cl)cc2[nH]c(=S)n1Cc1cccnc1	–	62	–	–	54	–
COc1cc2cc3c(N)c(C(=O)Nc4sc(C)c(C)c4C#N)sc3nc2cc1OC	–	117	–	–	22	–
CS(=O)(=O)N1CCCC(C(=O)Nc2ccc(F)c(F)c2)C1 (stereo not drawn)	–	–	–	–	·	·
C/C(=N\NC(=O)c1cccc(S(=O)(=O)Nc2cccc(Cl)c2)c1)c1cccs1	–	20.3	–	–	–	–
CCC1(C2=CCCCC2)C(=O)NC(=S)N=C1N (stereo not drawn)	–	–	–	–	·	·
CC(=O)C1CCC2C3CC=C4CC(SC(=N)N)CCC4(C)C3CCC12C (stereo not drawn)	–	42	–	–	79	–
CCCCCCCCCCOC(=O)Cn1c(COc2ccc(Cl)cc2)[n+](C)c2ccccc21	–	18	–	–	24	–
CCn1c2ccccc2c(=O)c2ccccc21	–	–	–	–	·	·
Cc1cccc(CC(Cc2nc3ccccc3[nH]2)c2nc3ccccc3[nH]2)c1 (stereo not drawn)	–	18	–	–	–	–
O=C(Cc1n[nH]c(=O)c2ccccc12)Nc1cc(C(F)(F)F)ccc1-n1cncn1	–	–	–	–	·	·
CN(C)C(CNC(=O)CCc1nc2ccccc2s1)c1ccccc1 (stereo not drawn)	–	33.1	–	–	–	–
CN1CCN(c2ccc(NC(=O)c3ccc(-c4ccc(Cl)cc4)o3)cc2)CC1	–	305.8	–	–	19.5	–
COC(=O)CN(c1cc(OC)ccc1OC)S(=O)(=O)c1ccc(OC)c(OC)c1	–	–	–	9.2	·	·
O=C(Nc1ccc(Cl)c(Cl)c1)N(CCCN1CCOCC1)Cc1cccs1	–	27.3	–	–	–	–
CCCn1c(CN2CCN(C(=O)c3ccco3)CC2)nc2cc(S(=O)(=O)N(C)C)ccc21	–	–	–	–	·	·
O=C(NNC(=O)c1ccc2nc[nH]c2c1)c1ccccc1	–	–	–	–	·	·
Cc1cc(C)c(C(=O)C(C)OC(=O)c2ccc(Cl)nc2)cc1C (stereo not drawn)	–	–	–	–	·	·
SMILES	HTR5A inv ag	OPRM1-OPRD1 ag	OPRM1-OPRD1 inv	HTR5A ag ctr	MOR-DOR ag conf	HTR5A ag counter
CCc1ccc(Nc2n[n+](-c3ccccc3)c(-c3c(Cl)cccc3Cl)s2)cc1	–	27	–	–	73	–
O=C(CN1CCN(c2ccccn2)CC1)Nc1cccc(S(=O)(=O)N2CCCC2)c1	–	–	–	–	·	·
Cc1ccc(-c2csc(/C(C#N)=C(\O)CCl)n2)cc1	–	20	–	–	–	–
CCCCCCCN(c1ccccc1)[C@@H]1C[C@H]2CCCC(=O)N3CC[C@@H](C1)[C@@H]23	–	19	–	–	–	–
C[C@H](CO)N1C[C@H](C)[C@@H](CN(C)S(=O)(=O)c2ccccc2)Oc2c(NC(=O)Nc3ccc4c(c3)OCO4)cccc2C1=O	–	–	–	–	·	·
Nc1nc(CSC(=S)N2CCOCC2)nc(Nc2ccc(F)cc2)n1	–	–	–	–	·	·
O=C(c1cccc(Cl)c1)N(Cc1cccs1)C1CCS(=O)(=O)C1 (stereo not drawn)	–	–	–	–	·	·
CN(C)S(=O)(=O)c1ccc(-c2csc(N/N=C/c3ccc(O)cc3)n2)cc1	–	37.8	–	–	157.2	–
Cc1oc2c(c1C(=O)c1ccccc1)C(=O)C(=O)c1ccccc1-2	–	18.1	–	–	20.9	–
COc1ccccc1N1CCN(C(c2cccs2)C(C)NC(=O)c2ccco2)CC1 (stereo not drawn)	–	91.3	–	–	119.3	–
COc1ccc(C(=O)COC(=O)CCN2C(=O)C3C4CC(C(Br)C4Br)C3C2=O)cc1 (stereo not drawn)	–	–	–	–	·	·
CCC1=C(OC(=O)N(CC)CC)N2C(=O)OC(=NCCc3c[nH]c4ccccc34)[C@]2(C)[C@H]2C1=CC[C@H]1C(=O)N(CC(=O)OC)C(=O)[C@H]12	–	–	–	–	·	·
COC(=O)NCC(c1ccc2c(c1)OCO2)N1CCN(c2ccc(OC)cc2)CC1 (stereo not drawn)	–	79	–	–	–	–
Clc1cccc(Cl)c1CSc1nnc(-c2ccncc2)s1	–	20.9	–	–	–	–
O=C(Nc1cc(Sc2ccccn2)cc([N+](=O)[O-])c1)c1ccc([N+](=O)[O-])cc1	–	32.2	–	14.3	–	35.4
COc1ccc(NC(=O)c2[nH]c(C)c(C(C)=O)c2C)cc1Cl	–	–	–	–	·	·
CCCCN(C(=O)c1cc(S(=O)(=O)N2CCCCC2)ccc1Cl)c1c(N)n(CC(C)C)c(=O)[nH]c1=O	–	–	–	–	·	·
CCCn1nc(C(=O)Nc2cccc(S(=O)(=O)N(C)c3ccccc3)c2)c2ccccc2c1=O	–	–	–	–	·	·
CCOC(=O)C1(CC2CC2)CCN(Cc2cn(C)c3ccccc23)CC1	–	18	–	–	–	–
N#C/C(=C(\O)Cc1ccccc1)c1nc2ccccc2[nH]1	–	–	–	–	·	·
CC(OC(=O)c1cc(=O)c2cc(Cl)ccc2o1)C(=O)N1CCCC1 (stereo not drawn)	–	–	–	–	·	·
CCOc1ccc(N2C(=O)CC(NCCc3ccncc3)C2=O)cc1 (stereo not drawn)	–	–	–	–	·	·
O=C(Nc1ccc(Cl)c(Cl)c1)N(CCCN1CCOCC1)Cc1cccnc1	–	–	–	–	·	·
Cc1cc(NC(=O)c2cc3cccc([N+](=O)[O-])c3[nH]2)ccc1F	–	–	–	12	·	·
COC(=O)C1=C(C)N(Cc2ccccc2)C(=NCC(C)C)N[C@H]1c1cccc(C(F)(F)F)c1	–	–	–	–	·	·
